Drawing on PubChem BioAssay (NCI), this text covers growth inhibition for 10 molecules.

“And” between values parts separate entries of the source, which are not always exact repeats. Identical values can stand only once. Compounds without any hit were thinned out: in the full panel of roughly 79,000, 15% have a hit. Some compounds were tested as several samples or in several runs, with calls that do not always agree. The source made the active and inactive calls. Rule as the data show it: active = growth inhibition above about 70%; inactive = the rest.

The nature of assay [1]: NCI Yeast Anticancer Drug Screen. Data for the bub3 strain (AID 167). The settings on record: S. cerevisiae bub3 mutant strain, stronger effect = higher value. The gist of the method:
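Compounds were applied to a genetically altered yeast strain carrying a cell-cycle control defect. Growth inhibition was scored against vehicle-treated controls.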

Assay [2] in a line: NCI Yeast Anticancer Drug Screen. Data for the mlh1 rad18 strain (AID 175). The settings on record: S. cerevisiae mlh1 rad18 strain growth inhibition, stronger effect = higher value. An outline of the steps: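 Inhibition values reflect reduced growth of mutant yeast versus vehicle-treated controls following compound exposure; the mutations affect DNA damage repair.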
The nature of assay [3]: NCI Yeast Anticancer Drug Screen. Data for the rad50 strain (AID 155).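 Also: 0% = growth of vehicle-only cultures of the same strain.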 The settings on record: S. cerevisiae rad50 strain growth inhibition, stronger effect = higher value. The gist of the method: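 Yeast carrying a defined DNA repair defect were exposed to test compounds, and growth was compared with vehicle-treated controls to give percent inhibition.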
Assay [4] is described as follows: NCI Yeast Anticancer Drug Screen. Data for the mec2-1 strain (AID 157). The settings on record: S. cerevisiae mec2-1 strain, stronger effect = higher value. The gist of the method: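 Each compound was tested on mec2-1 yeast, a strain altered in DNA damage repair or cell cycle control. Growth inhibition is reported relative to vehicle.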
Assay [5] can be described thus: NCI Yeast Anticancer Drug Screen. Data for the sgs1 mgt1 strain (AID 161).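 Also: 0% = growth of cultures given vehicle only.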 The settings on record: S. cerevisiae sgs1 mgt1 strain, stronger effect = higher value. An outline of the steps: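 Mutant yeast exposed to compound; growth scored against vehicle-only wells.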
Assay [6] can be described thus: NCI Yeast Anticancer Drug Screen. Data for the cln2 rad14 strain (AID 165).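 Also: 0% = growth equal to vehicle treated cultures.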 The settings on record: S. cerevisiae cln2 rad14 strain, stronger effect = higher value. An outline of the steps: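 Test compounds were added to cln2 rad14 yeast cultures; inhibition of growth was then determined by comparison with vehicle treatment.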
Where [7] appears, read: at 5.0 µM (retest, dose inferred, filed as 0.5).
Setting [8] is: at 50.0 µM (retest, dose inferred, filed as 5.0).

`NC(CSCc1ccccc1)C(=O)O` (configuration not stated): the growth inhibition is -6% (inactive) [middle of 4 runs] in assay [1] (at 50.0 µM) and 0.9% (inactive) [middle of 4 runs] in assay [2] (at 50.0 µM).

Take `COC1OCC(O)C(O)C1O` (configuration not stated): the growth inhibition is -2.4% (inactive) [middle of 4 runs] in assay [3] (at 50.0 µM); 8.15% (inactive) [middle of 4 runs] in assay [4] (at 50.0 µM); 1.2% (inactive) [middle of 4 runs] in assay [5] (at 50.0 µM); -8.1% (inactive) [middle of 4 runs] in assay [6] (at 50.0 µM); -0.95% (inactive) [middle of 4 runs] in assay [1] (at 50.0 µM); -7.4% (inactive) [middle of 4 runs] in assay [2] (at 50.0 µM).

Turning to `Nc1cc2ccccc2c2c1ccc1ccccc12`, the growth inhibition in assay [4] (setting [7]) is -48% (inactive) and 1% (inactive); in assay [4] (setting [8]), 8% (inactive) and 97% (active); in assay [4] (at 50.0 µM), 96.9% (active) and 94.2% (active); in assay [1] (setting [7]), -64% (inactive) and -4% (inactive); in assay [1] (setting [8]), -2% (inactive) and 96% (active); in assay [1] (at 50.0 µM), 97.6% (active) and 91.4% (active). For the same molecule, the growth inhibition in assay [2] (setting [7]) is -125% (inactive) and 3% (inactive); in assay [2] (setting [8]) it was -40% (inactive) and 96% (active); in assay [2] (at 50.0 µM), 96.4% (active) and 90.7% (active).

For `Cc1ccc(S(=O)(=O)SC/C=C\CSS(=O)(=O)c2ccc(C)cc2)cc1`, the growth inhibition in assay [4] (setting [7]) is 14% (inactive) and -2% (inactive); in assay [4] (setting [8]), 97% (active); in assay [4] (at 50.0 µM) it was 97% (active) and 5.65% (inactive); in assay [5] (setting [7]), 12% (inactive) and 67% (inactive); in assay [5] (setting [8]), 95% (active) and 97% (active); in assay [5] (at 50.0 µM) it was 95.8% (active) and 76.7% (active). Also, the growth inhibition in assay [6] (setting [7]) was 3% (inactive) and 12% (inactive); in assay [6] (setting [8]), 94% (active); in assay [6] (at 50.0 µM) it was 88.6% (active) and 22.6% (inactive); in assay [1] (setting [7]) it was 12% (inactive) and 17% (inactive); in assay [1] (setting [8]), 99% (active) and 98% (active); in assay [1] (at 50.0 µM) it was 96.5% (active) and -3.05% (inactive).

As for `Nc1ccc(Cc2ccc(Br)cc2)cc1`, the growth inhibition is 12% (inactive) in assay [4] (setting [7]); 99% (active) in assay [4] (setting [8]); 99.3% (active) in assay [4] (at 50.0 µM); 1% (inactive) in assay [5] (setting [7]); 99% (active) in assay [5] (setting [8]); 99.3% (active) in assay [5] (at 50.0 µM). Also, the growth inhibition in assay [6] (setting [7]) was 8% (inactive); in assay [6] (setting [8]), 98% (active); in assay [6] (at 50.0 µM) it was 98.8% (active); in assay [2] (setting [7]), 30% (inactive); in assay [2] (setting [8]) it was 98% (active); in assay [2] (at 50.0 µM), 99.2% (active).

As to `CC(C)C(N)C(=O)NC(C(=O)NC(C(=O)O)C(C)C)C(C)C` (configuration not stated), the growth inhibition in assay [3] (at 50.0 µM) was -1.6% (inactive) [middle of 6 runs]; in assay [4] (at 50.0 µM) it was 6.8% (inactive) [middle of 6 runs]; in assay [5] (at 50.0 µM) it was 3.35% (inactive) [middle of 6 runs]; in assay [1] (at 50.0 µM), 6.2% (inactive) [middle of 6 runs].

As to `O=C(OC(=Nc1ccccc1)N(c1ccccc1)c1ccccc1)c1ccccc1`, the growth inhibition in assay [3] (setting [7]) was 5% (inactive); in assay [3] (setting [8]), 27% (inactive); in assay [3] (at 50.0 µM), 13% (inactive) and 20.9% (inactive); in assay [4] (setting [7]) it was 5% (inactive); in assay [4] (setting [8]), 8% (inactive); in assay [4] (at 50.0 µM), 3.75% (inactive) and 12.8% (inactive). Besides, the growth inhibition is 5% (inactive) in assay [6] (setting [7]); 21% (inactive) in assay [6] (setting [8]); 17.8% (inactive) and -2.05% (inactive) in assay [6] (at 50.0 µM); 17% (inactive) in assay [1] (setting [7]); 34% (inactive) in assay [1] (setting [8]); 5.4% (inactive) and -0.45% (inactive) in assay [1] (at 50.0 µM). Besides, the growth inhibition is 9% (inactive) in assay [2] (setting [7]); 20% (inactive) in assay [2] (setting [8]); 1.95% (inactive) and 12.6% (inactive) in assay [2] (at 50.0 µM).

For the molecule `CC(=O)OC(OC(C)=O)c1c2ccccc2cc2ccccc12`, the growth inhibition is 36% (inactive) in assay [3] (setting [7]); 97% (active) in assay [3] (setting [8]); 89.3% (active) in assay [3] (at 50.0 µM); 15% (inactive) in assay [4] (setting [7]); 96% (active) in assay [4] (setting [8]); 93.2% (active) in assay [4] (at 50.0 µM). Moreover, the growth inhibition is 14% (inactive) in assay [6] (setting [7]); 92% (active) in assay [6] (setting [8]); 91.1% (active) in assay [6] (at 50.0 µM); 8% (inactive) in assay [1] (setting [7]); 97% (active) in assay [1] (setting [8]); 85.5% (active) in assay [1] (at 50.0 µM). Also, the growth inhibition was 23% (inactive) in assay [2] (setting [7]), 97% (active) in assay [2] (setting [8]) and 85.7% (active) in assay [2] (at 50.0 µM).

On to `OC1C(O)C(O)C(O)C(O)C1O` (configuration not stated), for which the values for the growth inhibition in assay [1] (at 50.0 µM) and in assay [2] (at 50.0 µM) were 0.4% (inactive) [middle of 5 runs] and 4.3% (inactive) [middle of 5 runs], respectively.

For `CCCCCCCCCCCCCCCC[N+](C)(C)c1nc(Cl)nc(Cl)n1`, the growth inhibition in assay [4] (setting [7]) is 100% (active); in assay [4] (setting [8]), 100% (active); in assay [4] (at 50.0 µM), 98.1% (active); in assay [5] (setting [7]), 100% (active); in assay [5] (setting [8]), 100% (active); in assay [5] (at 50.0 µM), 99.2% (active). For the same molecule, the growth inhibition in assay [6] (setting [7]) is 98% (active); in assay [6] (setting [8]) it was 99% (active); in assay [6] (at 50.0 µM), 95.5% (active); in assay [1] (setting [7]) it was 99% (active); in assay [1] (setting [8]), 99% (active); in assay [1] (at 50.0 µM), 99.3% (active). For the same molecule, the figures for the growth inhibition in assay [2] (setting [7]), in assay [2] (setting [8]) and in assay [2] (at 50.0 µM) were 99% (active), 99% (active) and 95.8% (active), respectively.
